system: Meloidogyne hapla J2; test: proportion of mobile M. hapla J2 relative to DMSO control (fraction of DMSO control); higher = more viable, less nematicidal, active = 0.7 or less; details: 60 µM; 5 days; temperature: 20 °C
In short: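 Compound was pinned to 60 µM final (0.6% v/v DMSO) into 96-well wells, each holding about 25 M. hapla J2 in distilled water. Plates were sealed and shaken for 5 days at 20 °C and 200 rpm, then given 2 µL 1 M NaOH per well. Microscopic mobility scores were normalised to the mean of the plate's own DMSO wells, eight per plate, with two biological replicates averaged.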

Structure (SMILES) | proportion of mobile M. hapla J2
Cc1ccc(-c2nnc(SCC(=O)NCc3ccccc3)o2)cc1 | 1.04 (inactive)
COc1ccc(Cl)cc1-c1noc(-c2ccccc2C)n1 | 0.93 (inactive)
CC(C)C(=O)Nc1ccccc1-c1nc(-c2ccccc2)no1 | 0.957 (inactive)
Cc1ccc(NC(=O)CSc2nnc(-c3ccncc3)o2)cc1Cl | 0.939 (inactive)
COc1ccc(-c2nc(-c3ccccc3Cl)no2)cc1 | 0.964 (inactive)
CCOc1cc(-c2nc(-c3ccc(OC)cc3)no2)cc(OCC)c1OCC | 0.998 (inactive)
COc1ccc(-c2nnc(SCc3c(Cl)cccc3Cl)o2)cc1 | 1 (inactive)
Cc1ccc(NC(=O)CSc2nnc(-c3ccc(C(C)(C)C)cc3)o2)c(C)c1 | 0.766 (inactive)
CCN(C(=O)CSc1nnc(-c2ccncc2)o1)c1ccccc1 | 0.965 (inactive)
CC(Sc1nnc(-c2ccco2)o1)C(=O)NC(c1ccccc1)c1ccccc1 (stereo not drawn) | 1.05 (inactive)
COc1ccccc1OCc1nc(-c2ccc(Cl)cc2)no1 | 1.01 (inactive)
COc1cccc(-c2noc(-c3ccccc3C)n2)c1 | 1.06 (inactive)
Cc1cccc(-c2nnc(SCC(=O)Nc3ccc(Br)c(C)c3C)o2)c1 | 1 (inactive)
COc1ccc(Cl)cc1-c1nc(-c2ccc3c(c2)OCO3)no1 | 0.957 (inactive)
COc1ccc(C)cc1NC(=O)CSc1nnc(-c2ccc(Br)cc2)o1 | 0.938 (inactive)
Cc1ccccc1OCc1nc(-c2cccc(NC(=O)c3ccco3)c2)no1 | 1.03 (inactive)
Cn1cc(C(=O)CSc2nnc(-c3ccccc3)o2)c2ccccc21 | 1.01 (inactive)
CCc1ccc(C(=O)Nc2ccccc2-c2nc(-c3cccnc3)no2)cc1 | 1.03 (inactive)
COc1ccc(C(=O)Nc2ccc(-c3nnc(SCc4ccccc4)o3)cc2)cc1 | 1.07 (inactive)
Cc1ccccc1-c1nnc(SCC(=O)Nc2cc(C(F)(F)F)ccc2N2CCOCC2)o1 | 0.934 (inactive)

Structure (SMILES) | proportion of mobile M. hapla J2
Cc1ncc2c(c1-c1noc(-c3ccccc3)n1)CCC2 | 0.921 (inactive)
O=C(CSc1nnc(-c2ccc(Cl)cc2)o1)c1ccccc1 | 0.772 (inactive)
Cc1cc(C)c(CSc2nnc(-c3ccccc3)o2)c(C)c1 | 0.962 (inactive)
Brc1ccc(-c2nc(-c3cccnc3)no2)cc1 | 0.984 (inactive)
Cc1nc(CSc2nnc(-c3ccc(Cl)cc3)o2)cs1 | 0.947 (inactive)
CC1Cc2ccccc2N1C(=O)CSc1nnc(-c2ccccc2)o1 (stereo not drawn) | 1.03 (inactive)
O=C(CSc1nnc(-c2ccccc2)o1)Nc1cccc(C(F)(F)F)c1 | 1 (inactive)
COc1ccc(-c2nnc(SCC(=O)Nc3ccc(Cl)cc3Cl)o2)cc1 | 0.976 (inactive)
COc1nc(-c2ccc(C)cc2)ccc1-c1noc(-c2cccc(C)c2)n1 | 0.949 (inactive)
COc1cccc(-c2noc(COc3cccc(C)c3)n2)c1 | 0.995 (inactive)
O=C(CSc1nnc(-c2ccncc2)o1)Nc1cccc(Cl)c1Cl | 0.818 (inactive)
O=C(CSc1nnc(-c2cccc(Cl)c2)o1)Nc1nccs1 | 0.894 (inactive)
Cc1ccc(-c2nc(-c3ccc4c(c3)OCO4)no2)cc1 | 1 (inactive)
Brc1ccc(OCc2nc(-c3cccs3)no2)cc1 | 0.963 (inactive)
O=C(c1ccccc1-c1nc(-c2ccc(Cl)cc2)no1)N1CCCCC1 | 0.941 (inactive)
O=C(CSc1nnc(-c2ccccc2)o1)Nc1cccc(F)c1 | 0.853 (inactive)
COc1ccccc1-c1nc(-c2ccc(Cl)cc2)no1 | 0.934 (inactive)
O=C(CSc1nnc(-c2ccco2)o1)Nc1ccccc1F | 0.933 (inactive)
Cc1ccc(-c2noc(-c3ccccc3C(=O)N3CCC(C)CC3)n2)cc1 | 0.999 (inactive)

system: Caenorhabditis elegans dauer (daf-2(e1370)); test: proportion of mobile C. elegans dauer larvae relative to DMSO control (fraction of DMSO control); higher = more viable, less nematicidal, active = 0.63 or less; extreme values may be limits of the assay; details: 60 µM; 5 days; temperature: 20 °C
In short: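 Synchronized C. elegans daf-2(e1370) larvae were held at 25 °C for 48 h on MYOB plates with E. coli OP50 to form dauers, and about 20 dauers were added per 96-well well in liquid NGM. Compound was pinned to 60 µM final (0.6% v/v DMSO), and sealed plates were shaken at 200 rpm for 5 days at 20 °C. The proportion of mobile worms was scored under a dissection microscope relative to DMSO controls and averaged over two biological replicates.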

Structure (SMILES) | proportion of mobile C. elegans dauer larvae
Cc1ccc(-c2nnc(SCC(=O)NCc3ccccc3)o2)cc1 | 1 (inactive)
COc1ccc(Cl)cc1-c1noc(-c2ccccc2C)n1 | 1 (inactive)
CC(C)C(=O)Nc1ccccc1-c1nc(-c2ccccc2)no1 | 1 (inactive)
Cc1ccc(NC(=O)CSc2nnc(-c3ccncc3)o2)cc1Cl | 1 (inactive)
COc1ccc(-c2nc(-c3ccccc3Cl)no2)cc1 | 1 (inactive)
CCOc1cc(-c2nc(-c3ccc(OC)cc3)no2)cc(OCC)c1OCC | 1 (inactive)
COc1ccc(-c2nnc(SCc3c(Cl)cccc3Cl)o2)cc1 | 1 (inactive)
Cc1ccc(NC(=O)CSc2nnc(-c3ccc(C(C)(C)C)cc3)o2)c(C)c1 | 1 (inactive)
CCN(C(=O)CSc1nnc(-c2ccncc2)o1)c1ccccc1 | 1 (inactive)
CC(Sc1nnc(-c2ccco2)o1)C(=O)NC(c1ccccc1)c1ccccc1 (stereo not drawn) | 1 (inactive)
COc1ccccc1OCc1nc(-c2ccc(Cl)cc2)no1 | 1 (inactive)
COc1cccc(-c2noc(-c3ccccc3C)n2)c1 | 1 (inactive)
Cc1cccc(-c2nnc(SCC(=O)Nc3ccc(Br)c(C)c3C)o2)c1 | 1 (inactive)
COc1ccc(Cl)cc1-c1nc(-c2ccc3c(c2)OCO3)no1 | 1 (inactive)
COc1ccc(C)cc1NC(=O)CSc1nnc(-c2ccc(Br)cc2)o1 | 1 (inactive)
Cc1ccccc1OCc1nc(-c2cccc(NC(=O)c3ccco3)c2)no1 | 1 (inactive)
Cn1cc(C(=O)CSc2nnc(-c3ccccc3)o2)c2ccccc21 | 1 (inactive)
CCc1ccc(C(=O)Nc2ccccc2-c2nc(-c3cccnc3)no2)cc1 | 1 (inactive)
COc1ccc(C(=O)Nc2ccc(-c3nnc(SCc4ccccc4)o3)cc2)cc1 | 1 (inactive)
Cc1ccccc1-c1nnc(SCC(=O)Nc2cc(C(F)(F)F)ccc2N2CCOCC2)o1 | 1 (inactive)

Structure (SMILES) | proportion of mobile C. elegans dauer larvae
Cc1ncc2c(c1-c1noc(-c3ccccc3)n1)CCC2 | 0.929 (inactive)
O=C(CSc1nnc(-c2ccc(Cl)cc2)o1)c1ccccc1 | 1 (inactive)
Cc1cc(C)c(CSc2nnc(-c3ccccc3)o2)c(C)c1 | 1 (inactive)
Brc1ccc(-c2nc(-c3cccnc3)no2)cc1 | 0.552 (active)
Cc1nc(CSc2nnc(-c3ccc(Cl)cc3)o2)cs1 | 1 (inactive)
CC1Cc2ccccc2N1C(=O)CSc1nnc(-c2ccccc2)o1 (stereo not drawn) | 1 (inactive)
O=C(CSc1nnc(-c2ccccc2)o1)Nc1cccc(C(F)(F)F)c1 | 1 (inactive)
COc1ccc(-c2nnc(SCC(=O)Nc3ccc(Cl)cc3Cl)o2)cc1 | 1 (inactive)
COc1nc(-c2ccc(C)cc2)ccc1-c1noc(-c2cccc(C)c2)n1 | 1 (inactive)
COc1cccc(-c2noc(COc3cccc(C)c3)n2)c1 | 1 (inactive)
O=C(CSc1nnc(-c2ccncc2)o1)Nc1cccc(Cl)c1Cl | 1 (inactive)
O=C(CSc1nnc(-c2cccc(Cl)c2)o1)Nc1nccs1 | 1 (inactive)
Cc1ccc(-c2nc(-c3ccc4c(c3)OCO4)no2)cc1 | 1 (inactive)
Brc1ccc(OCc2nc(-c3cccs3)no2)cc1 | 1 (inactive)
O=C(c1ccccc1-c1nc(-c2ccc(Cl)cc2)no1)N1CCCCC1 | 1 (inactive)
O=C(CSc1nnc(-c2ccccc2)o1)Nc1cccc(F)c1 | 1 (inactive)
COc1ccccc1-c1nc(-c2ccc(Cl)cc2)no1 | 1 (inactive)
O=C(CSc1nnc(-c2ccco2)o1)Nc1ccccc1F | 1 (inactive)
Cc1ccc(-c2noc(-c3ccccc3C(=O)N3CCC(C)CC3)n2)cc1 | 1 (inactive)
